Screening data from PubChem.
The sample as a whole holds a higher share of hits than the screen did.
DUX4 inh = DUX4-mediated transcription inhibition. 293T-iDUX4 ZSCAN4-Gaussia luciferase reporter, 24 h; stronger effect = lower value. actives 0.8% (n = 37,000). activity change, negative = inhibition, % (no concentration beside the values);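 active means mean inhibition of at least 10% in the main channel, exceeding the control channel by a set limit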;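 further: 0% = median of neutral control wells and -100% = median of positive control wells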
Active calls of the source: *.

SMILES	DUX4 inh
COc1cccc(CN2CCCCN3[C@@H](CO)[C@@H](c4ccc(C#Cc5cccnc5)cc4)[C@@H]3C2)c1	-36.3*
C[C@H](NC(=O)C[C@@H]1C[C@@H]2c3cc(NC(=O)C4CCOCC4)ccc3O[C@@H]2[C@H](CO)O1)c1ccccc1	8.1
COc1ccc(-c2ccc(C3[C@H]4CNC[C@@H]3N4Cc3cncnc3)cc2)cc1 (some centres undefined)	26.0
OC[C@H]1[C@H](c2ccc(-c3cccc(F)c3)cc2)[C@@H]2CN(CCC(F)(F)F)CCCCN12	-47.0*
O=C(C[C@H]1CC[C@@H](NC(=O)c2ccc3c(c2)OCO3)[C@@H](CO)O1)NCc1ccc(Oc2ccccc2)cc1	-44.8*
CN(C)CC#Cc1ccc([C@@H]2[C@H](CO)N3CCCCN(C(=O)Nc4cc(F)ccc4F)C[C@@H]23)cc1	20.5
Cc1ccc(-c2ccc([C@@H]3[C@@H](CO)N4CCCCN(S(=O)(=O)c5ccccc5C)C[C@H]34)cc2)cc1	-24.5*
N#Cc1cccc(-c2ccc([C@H]3[C@H]4CN(S(=O)(=O)c5ccccc5)CCCCN4[C@H]3CO)cc2)c1	2.6
CCCN1C[C@@H](C)[C@@H](OC)CN(C)C(=O)c2cc(NS(=O)(=O)c3ccccc3)ccc2OC[C@H]1C	6.9
CC(C)(O)C#Cc1ccc([C@@H]2[C@H]3CN(C(=O)c4ccc(F)cc4)CCCCN3[C@H]2CO)cc1	3.6
CO[C@@H]1CN(C)C(=O)c2ccc(NC(=O)c3ccc(F)cc3)cc2OC[C@H](C)N(C(=O)CN(C)C)C[C@H]1C	1.8
O=C(NC1Cc2ccccc2C1)[C@@H]1[C@@H](CO)[C@@H]2Cn3c(cccc3=O)[C@@H]2N1C(=O)c1ccccn1	4.4
OC[C@H]1[C@H](c2ccc(C#Cc3ccccc3F)cc2)[C@@H]2CN(Cc3cncnc3)CCCCN12	1.0
CC(=O)NC[C@@H]1[C@H](c2ccc(-c3cccnc3)cc2)[C@H](CO)N1C(=O)C1CC1	-4.4
C/C=C/c1ccc(C2[C@@H]3CN(S(=O)(=O)c4ccc(C)cc4)C[C@H]2N3)cc1 (some centres undefined)	3.8
COc1ccc2c3c([nH]c2c1)[C@H](CO)N(C(=O)Nc1ccc(F)cc1)CC31CCN(Cc2nccs2)CC1	-9.2
CN(C)CC(=O)Nc1ccc2c(c1)[C@@H]1C[C@H](CC(=O)NCc3ccc(-c4ccccc4)cc3)O[C@H](CO)[C@@H]1O2	-6.6
C[C@H]1CN([C@@H](C)CO)C(=O)CCCn2cc(nn2)CO[C@@H]1CN(C)Cc1ccc(C(=O)Nc2ccccc2N)cc1	-3.7
OC[C@H]1[C@@H](c2ccc(C#Cc3cccnc3)cc2)[C@H]2CN(Cc3ccccc3F)CCCCN21	-42.7*
COc1ccc(S(=O)(=O)Nc2ccc3c(c2)C(=O)N([C@H](C)CO)C[C@@H](C)[C@H](CN(C)Cc2ccncc2)O3)cc1	1.4
N#Cc1cccc(-c2ccc3c(c2)[C@H]2[C@H](CCN2C(=O)c2ccncc2)[C@@H](CO)N3)c1	7.1
CC(=O)N1[C@@H](CO)[C@H](c2ccccc2)C12CN(C(=O)Nc1ccccc1F)C2	9.9
Cc1cccc(-c2ccc([C@H]3[C@@H](CO)N4C(=O)CN(C(=O)c5cnccn5)C[C@@H]34)cc2)c1	10.5
OC[C@@H]1[C@H](c2ccc(C#Cc3cccnc3)cc2)[C@H]2CN(Cc3ccccc3F)CCCCN12	-56.9*
O=C(Nc1ccccc1F)N1CCCCN2[C@H](CO)[C@@H](c3ccc(C#Cc4cccnc4)cc3)[C@H]2C1	-2.8
SMILES	DUX4 inh
COc1ccc2c3c(n(C)c2c1)[C@@H](CO)N(C(C)=O)CC31CN(C(=O)Nc2ccc(F)cc2)C1	4.0
C[C@H]1CN([C@@H](C)CO)C(=O)c2c(c3ccccc3n2C)-c2ccccc2CO[C@@H]1CN(C)C(=O)c1ccc(F)cc1	-32.2*
COCC#Cc1ccc([C@@H]2[C@@H](CO)N3CCCCN(Cc4cccnc4)C[C@H]23)cc1	9.3
CC(=O)N1CC[C@@H]2[C@H]1c1cc(-c3cccc(F)c3)ccc1N[C@@H]2CO	22.0
O=C(C[C@@H]1C[C@@H]2c3cc(NC(=O)C4CCC4)ccc3O[C@@H]2[C@@H](CO)O1)NCc1ccccn1	1.1
COc1cccc(-c2ccc(C3[C@@H]4CN(S(=O)(=O)c5ccccc5F)C[C@H]3N4)cc2)c1 (some centres undefined)	-6.9
COc1ccccc1CN1[C@@H](CO)[C@H](c2ccccc2)C12CN(C(C)=O)C2	-5.5
O=C(C[C@@H]1C[C@H]2c3cc(NC(=O)c4ccc5c(c4)OCO5)ccc3O[C@H]2[C@H](CO)O1)NCc1cccnc1	4.9
COCC#Cc1ccc([C@H]2[C@H]3CN(C(=O)Nc4cc(F)ccc4F)CC(=O)N3[C@H]2CO)cc1	9.0
O=C(C[C@@H]1C[C@@H]2c3cc(NC(=O)Nc4ccc(C(F)(F)F)cc4)ccc3O[C@@H]2[C@H](CO)O1)NCc1ccc(Cl)cc1	3.0
O=C(Nc1cccc(F)c1)N1CCCCN2[C@H](C1)[C@@H](c1ccc(C#Cc3cccnc3)cc1)[C@@H]2CO	0.4
